HP1b binding inh – HTS for Inhibitors of HP1-beta Chromodomain Interactions with Methylated Histone Tails; Chromobox protein homolog 1 (Homo sapiens), P83916; AlphaScreen HP1-beta / biotin-H3K9me3 peptide binding; Potency, µM (top dose mostly 114 µM), actives largely listed as inhibitors; hit rate 0.56% among 390,000; note: nearly all actives have a fitted effect of over 70% in size
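Compound inhibition of the preformed complex between 50 nM HP1-beta and 50 nM biotinylated H3K9me3 peptide was read by AlphaScreen. Buffer was PBS pH 7.4 with 0.01% Tween-20. Incubations ran 30 min at room temperature, with 10 ug/mL donor/acceptor beads.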
TDP1 inh – qHTS Assay for Inhibitors of Tyrosyl-DNA Phosphodiesterase (TDP1); recombinant TDP1, AlphaScreen DNA substrate cleavage; Potency, µM (titrated, usually from 130 µM), most hits filed as inhibitors; Tyrosyl-DNA phosphodiesterase 1 (Homo sapiens), Q9NUW8; hit rate 0.28% among 350,000; AID 485290, 2010; note: nearly all actives have a fitted effect of over 40% in size
Target sequence (Q9NUW8 whole entry, looked up): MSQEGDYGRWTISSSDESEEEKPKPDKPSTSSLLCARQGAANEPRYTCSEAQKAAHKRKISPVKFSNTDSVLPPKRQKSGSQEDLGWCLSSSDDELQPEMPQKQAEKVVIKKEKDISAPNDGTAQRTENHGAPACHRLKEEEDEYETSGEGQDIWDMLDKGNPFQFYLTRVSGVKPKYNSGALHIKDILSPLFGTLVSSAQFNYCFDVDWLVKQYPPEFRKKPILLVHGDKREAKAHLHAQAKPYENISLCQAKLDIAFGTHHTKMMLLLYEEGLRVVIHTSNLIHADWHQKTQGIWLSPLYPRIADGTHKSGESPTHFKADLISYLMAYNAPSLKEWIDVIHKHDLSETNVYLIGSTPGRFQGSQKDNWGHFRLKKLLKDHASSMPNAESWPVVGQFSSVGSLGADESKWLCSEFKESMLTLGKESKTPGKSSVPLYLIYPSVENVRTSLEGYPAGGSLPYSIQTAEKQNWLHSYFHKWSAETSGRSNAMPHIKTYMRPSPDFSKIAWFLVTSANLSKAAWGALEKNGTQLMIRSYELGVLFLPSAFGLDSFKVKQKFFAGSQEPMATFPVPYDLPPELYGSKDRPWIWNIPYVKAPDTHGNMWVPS
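Enzyme-compound mixtures sat 15 min at room temperature, followed by a 5 min reaction with 15 nM final substrate and 10 min with AlphaScreen beads. Recombinant human Tdp1 was used at 1 nM final.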
JMJD2A Tudor inh – qHTS Assay for Inhibitors of JMJD2A-Tudor Domain | hit rate 4.4% among 390,000 | Lysine-specific demethylase 4A (Homo sapiens), O75164 | AlphaScreen JMJD2A-Tudor / H3K4me3 peptide binding | Potency, µM (series often up to 114 µM), hits mostly inhibitors | AID 504339, 2011; note: nearly all actives have a fitted effect of over 50% in size
CtBP-E1A inh – qHTS Assay for Inhibitors of the CtBP/E1A Interaction; hit rate 0.49% among 340,000; activity change, % (test concentration not listed); CtBP / adenovirus E1A interaction (AlphaScreen); AlphaScreen GST-E1A/His-CtBP binding, 1536-well; active compounds read low; AID 651724, 2012; in the data active = activity change below about -65%; inconclusive = mostly about -30% to -63%
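Protein mix (5X: 125 nM each GST-E1A, His-CtBP) was incubated with pinned compound 2 h at 37 deg C in dark, in 50 mM Tris pH 8.0 buffer with 300 mM NaCl. Glutathione donor and nickel acceptor beads followed; AlphaScreen signal read after 1 h.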
Six1-Eya2 inh – qHTS Assay for Inhibitors of the Six1/Eya2 Interaction; Homeobox protein SIX1 (Homo sapiens) + Protein phosphatase EYA2 (Homo sapiens), …; AlphaScreen GST-Six1/His-Eya2 binding, biochemical; active compounds read low; hit rate 0.56% among 360,000; AID 651725, 2012; activity change, % (test concentration not listed); in the data active = activity change below about -65%; inconclusive = mostly about -30% to -63%
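AlphaScreen luminescence read after one hour at 37 °C in darkness. Pin-transferred compounds met GST-Six1 and His-Eya2 protein (5X stock 250 nM/500 nM) plus glutathione donor and Ni-chelate acceptor beads (5X, 50 ug/mL).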
BAZ2B block – qHTS Assay for Inhibitors of BAZ2B; hit rate 4.4% among 360,000; AlphaScreen BAZ2B-H3K14Ac peptide displacement; Potency, µM (series often up to 114 µM), most hits filed as inhibitors; note: nearly all actives have a fitted effect of over 60% in size
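In this displacement format the biotinylated H3(5-23) peptide acetylated at Lys14 serves as ligand at 50 nM, with BAZ2B at 50 nM in PBS pH 7.4 containing 0.01% Tween-20. Donor and acceptor beads are 10 ug/mL final.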
A number is an active result; - = inactive; ? = inconclusive; . = no result shown; [ ] = another dose, or the depositor's remark. This is a sample that favours compounds with a hit; in the whole collection about 5.3% have one here. Unless noted, calls come from the whole dose curve; as a rule, active = well fitted inhibition curve with a large enough effect; inconclusive = small, poorly fitted or top-dose-only effect; inactive = no such curve, though single readings can be large or run the other way.

SMILES	HP1b binding inh	TDP1 inh	JMJD2A Tudor inh	CtBP-E1A inh	Six1-Eya2 inh	BAZ2B block
Cc1ccc2nc(/C(C#N)=C/c3cccc(Br)c3)[nH]c2c1	-	.	?	.	.	-
COc1ccccc1OCCNc1nc2c(c(=O)n(C)c(=O)n2C)n1C	-	-	22.4µM	-	-	-
CCc1ccc(CN2CCc3nc(Nc4ccc5c(c4)OCCO5)ncc3C2)cc1	?	-	28.2µM	.	.	14.1µM
CC1=NN(c2ccc([N+](=O)[O-])cc2)C(=O)C1[N+](=O)[O-] (stereo unspecified)	.	-	.	.	.	.
CCOC(=O)c1c(C)c(-c2ccccc2)n(CC(=O)Nc2ccc(OCC)cc2)c1C	-	-	-	.	.	-
C=CCNc1nnc(Cc2ccc(C(C)C)cc2)c(=O)[nH]1	-	50µM	56µM	-	-	?
CCc1ccc(-n2c(=O)c3ccccc3n3c(=S)[nH]nc23)cc1	-	.	4.5µM	.	-	-
CC(Oc1ccccc1)C(=O)N1CCN(Cc2cc(=O)n3nc(-c4ccccc4Cl)sc3n2)CC1 (stereo unspecified)	-	-	-	.	.	-
COc1ccc(N2CCN(C(=O)CSc3nc4ccccc4nc3Cc3ccc(Cl)cc3)CC2)cc1	?	-	?	.	.	?
CCOC(=O)C1CCCN(CC(O)COc2ccccc2C(C)=O)C1 (stereo unspecified)	-	-	-	-	-	-
COCOc1ccc(OC)cc1C(=O)/C=C/c1ccc(OC)c(Br)c1	.	-	.	.	.	.
Cc1ccc(CNS(=O)(=O)c2c(C(=O)N3CCC(C)CC3)c(C)n(C)c2C)cc1	-	-	-	.	.	-
Cc1cccc(-c2cc3nc(C)cc(NCCCn4ccnc4)n3n2)c1	-	-	-[11.4 µM]	?	?	17.8µM
CC1(N)CCC(C(C)(C)N)CC1 (stereo unspecified)	.	-	.	.	.	.
O=C(c1ccc(Cl)cc1)N1CCC(c2nc3ccccc3o2)CC1	-	-	-	.	.	-
NC(=O)C[n+]1cccc2ccccc21	-	-	22µM	-	-	-
Brc1ccc(-c2csc(NNC3=NCCCCC3)n2)cc1	-	-	?	-	-	35.5µM
Cc1nc(N)sc1-c1csc(Nc2cccc(C(=O)O)c2)n1	-	.	?	.	-	50µM
COc1cc(/C=C2/C(=O)ON=C2c2ccccc2)ccc1O	-	-	-	-	-	50µM
Cn1cccc1-c1cc(C(=O)N/N=C/C=C/c2ccccc2)[nH]n1	?	-	?	-	-	-
CCOC(=O)N1CCc2c(sc(NCc3ccc(N(CC)CC)cc3)c2C(=O)Nc2cc(OC)ccc2OC)C1	?	-	?	.	.	7.9µM
Clc1cccc(N2CCN(c3nc4ccccc4c4nc(-c5cccnc5)nn34)CC2)c1	-	-	-	.	.	-
O=C(CCN(CCO)Cc1ccccc1)Nc1ccc(Br)cc1	-	-	-	-	-	-
Cc1cccc(-n2c(SCC(=O)Nc3ccccc3Cl)nc3n[nH]c(C)c3c2=N)c1	-	-	-	.	.	-
Cc1ccc2c(c1)c1c3n2CCN(C(=O)CCl)C3CCC1 (stereo unspecified)	-	.	?	-	-	56.2µM
SMILES	HP1b binding inh	TDP1 inh	JMJD2A Tudor inh	CtBP-E1A inh	Six1-Eya2 inh	BAZ2B block
Clc1ccc2c(NNc3ccccc3Cl)ccnc2c1	-	-	?	-	-	2µM
CCn1c2c(c(=O)n3ncc(C(=O)N4CCN(c5ccc(Cl)cc5)CC4)c13)CN(Cc1ccc(OC)cc1)CC2	-	-	-	.	.	-
COc1ccc2nc3ccccc3nc2c1N	39.8µM	-	39.8µM	?	?	28.2µM
O=C(O)CNC(=O)CC1S/C(=N/N=C/c2ccccc2O)NC1=O (stereo unspecified)	-	-	?	.	-	50µM
Cc1nc2cc(N)ccc2n1-c1ccccc1	?	-	35µM	-	-	-
COc1ccc(NS(=O)(=O)c2cc(Br)cc3c2N(C(=O)C2CC2)CC3)cc1OC	-	-	-	.	.	-

High-throughput results as filed in PubChem.
